Where “and” joins values, the source holds several entries; their conditions need not be identical. Equal entries are not always repeated. Records with an inconclusive call do not appear. Calls of active or inactive are those of the source. Unless noted, calls come from the whole dose curve; as a rule, active = well fitted curve in the direction sought with a large enough effect; inconclusive = small, poorly fitted or top-dose-only effect, or another doubt; inactive = no such curve, though single readings can be large; an effect the other way counts as inactive or inconclusive.
Key:
[1] = HPAF-II Cancer Cell Toxicity qHTS against the NCATS CANVASS Library (AID 1347346); note: nearly all actives have a fitted effect of over 55% in size; note: potency is the fitted concentration of half-maximal effect
Summary of the method: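 HPAF-II cells at 1000 cells/well were treated with an 11-point concentration series for 72 hours at 37 degrees C. Viability read by CellTiter-Glo luminescence.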

[2] = UWB1.289 Cancer Cell Toxicity qHTS against the NCATS CANVASS Library (AID 1347347); note: nearly all actives have a fitted effect of over 60% in size; note: potency is the fitted concentration of half-maximal effect
Summary of the method: (§1)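 Bortezomib titration and single-dose wells served as plate controls. Test compounds, 11 points, acted on 1000 cells/well for 72 h at 37 degrees C; CellTiter-Glo luminescence quantified remaining viable cells.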

[3] = SDT Cancer Cell Toxicity qHTS against the NCATS CANVASS Library (AID 1347365); note: nearly all actives have a fitted effect of over 60% in size; note: potency is the fitted concentration of half-maximal effect
Summary of the method: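 SDT dog glioma cells (500/well) exposed to an 11-point compound series for 72 hr at 37C, 5% CO2. Cytotoxicity read as ATP content by CellTiterGlo luminescence; bortezomib titration as control.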

[4] = qHTS for Antimalaria activity screened against the NCATS CANVASS Library (AID 1347380); note: nearly all actives have a fitted effect of over 40% in size; note: potency is the fitted concentration of half-maximal effect
Summary of the method: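 Red blood cells infected with P. falciparum Dd2 (2.5% hematocrit final, 0.3% parasitemia) were exposed to compounds in an 11-point qHTS series for 72 hr at 37C under 5% O2 and 5% CO2. Lysis buffer with SYBR Green was then added for 18 hr, and fluorescence was read at 485/535 nm.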

[5] = Vero-766 cells viability qHTS against the NCATS CANVASS Library: Counterscreen for Zika virus inhibition assay (AID 1347394); note: nearly all actives have a fitted effect of over 60% in size; note: potency is the fitted concentration of half-maximal effect
Summary of the method: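 Counterscreen for toxicity: Vero 766 cells exposed 72 h to an 11-point compound series, viability by CellTiter-Glo.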

[6] = UWB1.289-WTBRCA1 Cancer Cell Toxicity qHTS against the NCATS CANVASS Library (AID 1347354)
Summary of the method: (§2)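 Cells at 1000/well were given compound 4 h after plating in an 11-point series. Viability was read by CellTiter-Glo luminescence after 72 h at 37 degrees C.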

[7] = HEK293 12hr Apoptosis Induction qHTS against the NCATS CANVASS Library (AID 1347361)
Summary of the method: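 Luminescent caspase-3/7 signal, proportional to enzyme activity, was recorded from HEK293 cultures in DMEM + 10% FBS treated for 12 hours with titrated natural products (11 points). Doxorubicin (0.1nM - 4uM) served as control.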

[8] = target: Nuclear receptor subfamily 1 group I member 3 (Homo sapiens) (UniProt Q14994); experiment: qHTS for Constitutive Androstane Receptor (CAR) Antagonist screened against the NCATS CANVASS Library (AID 1347372); note: potency is the fitted concentration of half-maximal effect
Nuclear receptor subfamily 1 group I member 3 (Homo sapiens), sequence (Q14994 whole entry, looked up): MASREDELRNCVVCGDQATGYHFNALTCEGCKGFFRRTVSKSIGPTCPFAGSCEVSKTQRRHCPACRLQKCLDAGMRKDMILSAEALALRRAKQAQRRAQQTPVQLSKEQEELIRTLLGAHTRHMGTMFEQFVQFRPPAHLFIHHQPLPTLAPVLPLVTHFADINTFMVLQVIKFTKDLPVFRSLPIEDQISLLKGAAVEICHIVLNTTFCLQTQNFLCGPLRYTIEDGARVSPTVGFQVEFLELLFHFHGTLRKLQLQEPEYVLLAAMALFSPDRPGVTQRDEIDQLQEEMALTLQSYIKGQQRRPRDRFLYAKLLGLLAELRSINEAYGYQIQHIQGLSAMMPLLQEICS
Summary of the method: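 HepG2 cells stably carrying hCAR and a CYP2B6-2.2kb luciferase reporter were exposed to compounds plus 50 nM CITCO for 24hr at 37C. CAR activity was read by ONE-Glo luminescence, with viability measured first by CellTiter-Fluor.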

[9] = Secretion counterscreen for inhibitors of the SERCaMP assay screened against the NCATS CANVASS Library (AID 1347390);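 note: light from luciferase secreted into medium read as a measure of general secretion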; note: potency is the fitted concentration of half-maximal effect
Summary of the method: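 Natural products are titrated in an 11-point series up to 77 uM onto SH-SY5Y-GLuc STOP cells for 20 h. Secreted reporter activity is measured as coelenterazine-driven luminescence, with Brefeldin A on each plate.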

[10] = OV-SAHO Cancer Cell Toxicity qHTS against the NCATS CANVASS Library (AID 1347348); note: nearly all actives have a fitted effect of over 55% in size; note: potency is the fitted concentration of half-maximal effect
Summary of the method: as §1

[11] = Panc-1005 Cancer Cell Toxicity qHTS against the NCATS CANVASS Library (AID 1347349); note: nearly all actives have a fitted effect of over 60% in size; note: potency is the fitted concentration of half-maximal effect
Summary of the method: as §1

[12] = COV-362 Cancer Cell Toxicity qHTS against the NCATS CANVASS Library (AID 1347352); note: potency is the fitted concentration of half-maximal effect
Summary of the method: as §2

[13] = KB-3-1 Cancer Cell Toxicity qHTS against the NCATS CANVASS Library (AID 1347366); note: nearly all actives have a fitted effect of over 75% in size; note: potency is the fitted concentration of half-maximal effect
Summary of the method: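 Cytotoxicity toward KB-3-1 cells (500/well, DMEM + 10% FBS) was scored by CellTiter-Glo luminescence following 72 hr exposure at 37C, with bortezomib titrated as control.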

[14] = Viability qHTS for inhibitors of the SERCaMP assay screened against the NCATS CANVASS Library (AID 1347400); note: nearly all actives have a fitted effect of over 70% in size; note: potency is the fitted concentration of half-maximal effect
Summary of the method: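 SH-SY5Y-GLuc SERCaMP MJH297-derived cells, 1000/well, plated 4 h, then exposed to compounds in an 11-point qHTS series for 48 h at 37C. Viability read as CellTiter-Glo luminescence.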

[15] = G06 Cancer Cell Toxicity qHTS against the NCATS CANVASS Library (AID 1347368); note: nearly all actives have a fitted effect of over 60% in size; note: potency is the fitted concentration of half-maximal effect
Summary of the method: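 G06 dog glioma cells, 500 per well, exposed 72 hr at 37C, 5% CO2 to compounds in an 11-point series. Cytotoxicity read as ATP content by CellTiterGlo luminescence.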

[16] = target: Calcium and integrin-binding protein 1 (Homo sapiens) (UniProt Q99828); experiment: Primary qHTS for Identification of Calcium Integrin Binding Protein 1 (CIB1) Competitor (AID 1508620);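 note: GST tagged CIB1 binding a fluorescein labelled alphaIIb integrin peptide tracer; top concentration of the series differs between compounds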
Calcium and integrin-binding protein 1 (Homo sapiens), sequence (Q99828 whole entry, looked up): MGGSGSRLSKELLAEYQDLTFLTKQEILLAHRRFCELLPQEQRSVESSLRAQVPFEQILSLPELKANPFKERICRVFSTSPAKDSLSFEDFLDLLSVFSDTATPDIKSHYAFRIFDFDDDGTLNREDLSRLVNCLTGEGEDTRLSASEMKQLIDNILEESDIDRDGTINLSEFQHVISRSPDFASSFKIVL
Summary of the method: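 Fluorescence polarization competition: CIB1-GST (1 uM final) preincubated with compound 15 min at room temperature, then FITC-labeled alphaIIb peptide (100 nM final) added for another 15 min. Polarization read at Ex 480/Em 540.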

[17] = NCATS anti-infectives library activity on the primary C. elegans qHTS viability assay (AID 1745855; calls by dose curve; note: potency is the fitted concentration of half-maximal effect)
Summary of the method: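 Viability read-out is GFP fluorescence of PE254-GFP-FLuc C. elegans, measured by laser cytometry (488 nm) at day 0, 3 and 7. Ten L1 worms per well were incubated 7 days at 21 °C with compounds and bacterial capsules in S medium.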

[18] = U-118MG Cancer Cell Toxicity qHTS against the NCATS CANVASS Library (AID 1347351); note: series mostly up to about 38 µM
Summary of the method: as §1

Measured: Potency

CO[C@@H]1[C@H](O)[C@@H](C)O[C@@H](OC[C@@H]2C(C)OC(=O)/C=C/[C@H](C)C(O[C@@H]3O[C@H](C)CC4(OC(=O)O[C@@H]4C)C3O)[C@@H](C)CC(C)C(=O)/C=C/[C@H]3OC23)[C@@H]1OC (stereo not given in full)
active: [2] 18.8 µM | [3] 16.6 µM | [4] 14900 nM
inactive: [1] | [5]

CC(C)[C@@H]1CC(=O)c2coc3c2[C@H]1C[C@@H](C)C3=O
inactive: [1] | [6] | [7] | [8] | [9]

COc1cc2c(cc1OC)[C@@H](c1ccc3c(c1)OCO3)C(C)[C@@H](C)C2=O (stereo not given in full)
inactive: [10] | [11] | [12] | [6] | [7] | [13] | [8] | [5] | [14]

COC(=O)[C@@]1(C)CCC[C@]2(C)c3cc(OC)ccc3CC[C@@H]12
not listed: [1] | [4] | [8] | [9] | [16] | [17] | [18]
inactive: all other assays above

CC1=C[C@H]2[C@H]3C(=O)C(c4ccc(O)cc4)=C[C@@]3(c3ccc(O)cc3)[C@@H]1C(=O)[C@]2(C)O
active: [3] 0.209 µM | [13] 0.332 µM | [15] 0.235 µM | [8] 0.933 µM | [4] 1.9 nM | [14] 0.48 µM
inactive: [10] | [7]

C/C(=C\[C@H](C)C(=O)C[C@H](O)CC1CC(=O)NC(=O)C1)[C@@H]1OC(=O)CCCC/C=C/[C@@H](O)C[C@@H]1C
active: [2] 9.41 µM | [3] 2.35 µM | [13] 9.35 µM | [15] 2.96 µM | [8] 14.8 µM | [9] 9.65 µM
inactive: [7]

CN1CCc2cc3c(c4c2C1(C)C(=O)c1cc(O)ccc1-4)OCO3 (stereo not given)
active: [3] 1.48 µM | [15] 1.18 µM
inactive: [6] | [8] | [5]

C=C1C[C@H]2O[C@@H]3[C@@H]4[C@H](CC[C@@](C)(O)[C@@H]42)[C@H](C)COC3(C)[C@@H](OC(=O)CCCCCCC)C[C@H]1O (stereo not given in full)
active: [4] 5.9 nM
inactive: [6] | [7]

C[C@H]1CCC2(OC1)O[C@H]1C[C@H]3[C@@H]4CC(=O)[C@]5(O)C[C@H](O)CC[C@@]5(C)[C@H]4CC[C@@]3(C)[C@H]1[C@H]2C (stereo not given in full)
inactive: [10] | [12] | [7] | [13] | [8] | [9]

C/C1=C/[C@@H](C)[C@H](O)C/C=C/CC/C=C/C(=O)O[C@@H]1[C@H](C)C(=O)CCCC1CC(=O)NC(=O)C1
inactive: [13] | [8] | [4]
active: [3] 5.26 µM

O=C(/C=C\n1cnc(-c2cc(C(F)(F)F)cc(C(F)(F)F)c2)n1)NNc1cnccn1
inactive: [16]
active: [17] 25.8 µM

C=C1C(=O)O[C@H]2[C@H]1CCC(C)=C1CC[C@@](C)(O)[C@@H]12
inactive: [8] | [5]
active: [2] 18.8 µM | [10] 18.8 µM | [11] 16.8 µM | [12] 16.7 µM | [3] 26.4 µM | [15] 16.6 µM | [9] 34.3 µM | [14] 42.8 µM

CC[C@@H]1[C@H](C)[C@H](c2cc(OC)c(OC)cc2OC)[C@@H](C)[C@H](c2cc(OC)c(OC)cc2OC)[C@]12C=C(OC)C(=O)C=C2OC
inactive: [6] | [7] | [8]
active: [1] 18.8 µM | [4] 2980 nM | [5] 20.9 µM

COc1cc2oc3ccccc3c(=O)c2cc1OC
active: [4] 4.9 nM
not listed: [1] | [3] | [5] | [15] | [16] | [17] | [18]
inactive: all other assays above

C/C=C/c1cc2c(c(=O)o1)C(=O)[C@@H](O)[C@H](C)O2
inactive: [18] | [4] | [5]
active: [10] 16.7 µM | [11] 13.3 µM | [3] 10.5 µM | [15] 5.26 µM

CC[C@@H](c1cc(OC)c(OC)cc1OC)[C@H](C)[C@@H](/C(C)=C/c1cc(OC)c(OC)cc1OC)c1cc(OC)c(OC)cc1OC
active: [4] 747 nM and 1.88 µM
not listed: [1] | [8] | [9] | [10] | [11] | [16] | [17]
inactive: all other assays above

CC[C@H]1[C@@H](C)[C@@H](c2cc(OC)c(OC)cc2OC)[C@H](C)[C@@H](c2cc(OC)c(OC)cc2OC)[C@@]12C=C(OC)C(=O)C=C2OC
inactive: [7] | [8]
active: [1] 21.1 µM | [2] 23.6 µM | [11] 16.8 µM
